From PubChem BioAssay AID504401 (The Scripps Research Institute Molecular Screening Center, 2011)
Unmarked numbers belong to inactive results. How the calls were made is not given here.

System: Imidazoline I2
Assay: CYP450 and receptor off-target profile – biochemical, Ricerca HitProfilingScreen, selectivity assay for GPR7 antagonist project, late-stage follow-up (AID 504401)
Settings: Ricerca radioligand binding and CYP450 panel, central, at 10 µM, stronger effect = higher value

COc1ccc(Oc2c(Cl)cnn(-c3cc(C)cc(C)c3)c2=O)cc1
inhibition: 22%
